Assay in all cases: PBM; 200 nM protein, PBS
Holding throughout (conditions): dsDNA, one strand shown

Test [1] addresses HESX1 (Homo sapiens, UniProt Q9UBX0 95-180, R165K).
Test [2] has as its target SHOX (Homo sapiens, UniProt O15266 103-189).
In the next test the target is ALX4 (Homo sapiens, UniProt Q9H161 200-286, Q225E).
Test [3] addresses HESX1 (Homo sapiens, UniProt Q9UBX0 95-180).
The target of a further test is MSX2 (Homo sapiens, UniProt P35548 130-214, R199I).
The target in test [4] is ALX1 (Homo sapiens, UniProt Q15699 118-204, L144V).
Sequence of ALX1 (Homo sapiens, UniProt Q15699 118-204, L144V) (Q15699 118-204 L144V): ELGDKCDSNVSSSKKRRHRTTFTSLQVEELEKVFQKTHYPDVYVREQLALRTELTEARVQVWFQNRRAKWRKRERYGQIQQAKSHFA
The target in test [5] is ALX3 (Homo sapiens, UniProt O95076 139-225, N203Q).
Sequence of ALX3 (Homo sapiens, UniProt O95076 139-225, N203Q) (O95076 139-225 N203Q): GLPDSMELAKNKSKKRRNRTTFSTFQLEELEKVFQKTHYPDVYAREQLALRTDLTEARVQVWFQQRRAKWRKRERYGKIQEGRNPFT
Test [6] deals with SHOX (Homo sapiens, UniProt O15266 103-189, R173C).
Sequence of SHOX (Homo sapiens, UniProt O15266 103-189, R173C) (O15266 103-189 R173C): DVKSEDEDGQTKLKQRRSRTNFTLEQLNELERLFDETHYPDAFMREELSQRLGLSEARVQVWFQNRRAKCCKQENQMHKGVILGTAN
Test [7] addresses ALX1 (Homo sapiens, UniProt Q15699 118-204, L144R).
In test [8] the target is ALX3 (Homo sapiens, UniProt O95076 139-225).
Sequence of ALX3 (Homo sapiens, UniProt O95076 139-225) (O95076 139-225): as the sequence (O95076 139-225 N203Q) above, with Q65N counted along it
Test [9] has as its target PROP1 (Homo sapiens, UniProt O75360 56-141).
Test [10] addresses HESX1 (Homo sapiens, UniProt Q9UBX0 95-180, R109Q).
For test [11], the target named is PROP1 (Homo sapiens, UniProt O75360 56-141, R99H).
Sequence of PROP1 (Homo sapiens, UniProt O75360 56-141, R99H) (O75360 56-141 R99H): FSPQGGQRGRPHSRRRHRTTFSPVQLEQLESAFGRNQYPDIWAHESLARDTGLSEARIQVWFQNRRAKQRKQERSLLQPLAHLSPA
Test [12] has as its target ALX3 (Homo sapiens, UniProt O95076 139-225, L168Q).
Test [13] has as its target HESX1 (Homo sapiens, UniProt Q9UBX0 95-180, P111T).
In test [14] the target is ALX3 (Homo sapiens, UniProt O95076 139-225, L168V).
Sequence of ALX3 (Homo sapiens, UniProt O95076 139-225, L168V) (O95076 139-225 L168V): as the sequence (O95076 139-225 N203Q) above, with L30V, Q65N counted along it
For test [15], the target named is PROP1 (Homo sapiens, UniProt O75360 56-141, F88S).
Sequence of PROP1 (Homo sapiens, UniProt O75360 56-141, F88S) (O75360 56-141 F88S): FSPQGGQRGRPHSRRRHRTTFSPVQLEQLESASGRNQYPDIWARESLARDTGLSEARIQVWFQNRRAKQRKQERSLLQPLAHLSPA
Test [16] addresses HESX1 (Homo sapiens, UniProt Q9UBX0 95-180, F115L).
In test [17] the target is ALX1 (Homo sapiens, UniProt Q15699 118-204).
Sequence of ALX1 (Homo sapiens, UniProt Q15699 118-204) (Q15699 118-204): as the sequence (Q15699 118-204 L144V) above, with V27L counted along it
In test [18] the target is ALX3 (Homo sapiens, UniProt O95076 139-225, N203S).
Sequence of ALX3 (Homo sapiens, UniProt O95076 139-225, N203S) (O95076 139-225 N203S): as the sequence (O95076 139-225 N203Q) above, with Q65S counted along it

Sequence of HESX1 (Homo sapiens, UniProt Q9UBX0 95-180, P111T) (Q9UBX0 95-180 P111T): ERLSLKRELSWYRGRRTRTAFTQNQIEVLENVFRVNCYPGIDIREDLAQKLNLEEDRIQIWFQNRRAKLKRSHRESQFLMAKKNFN
Sequence of SHOX (Homo sapiens, UniProt O15266 103-189) (O15266 103-189): as the sequence (O15266 103-189 R173C) above, with C71R counted along it
Sequence of HESX1 (Homo sapiens, UniProt Q9UBX0 95-180, R109Q) (Q9UBX0 95-180 R109Q): as the sequence (Q9UBX0 95-180 P111T) above, with R15Q, T17P counted along it
Sequence of HESX1 (Homo sapiens, UniProt Q9UBX0 95-180) (Q9UBX0 95-180): as the sequence (Q9UBX0 95-180 P111T) above, with T17P counted along it
Sequence of HESX1 (Homo sapiens, UniProt Q9UBX0 95-180, R165K) (Q9UBX0 95-180 R165K): as the sequence (Q9UBX0 95-180 P111T) above, with T17P, R71K counted along it
Sequence of HESX1 (Homo sapiens, UniProt Q9UBX0 95-180, F115L) (Q9UBX0 95-180 F115L): as the sequence (Q9UBX0 95-180 P111T) above, with T17P, F21L counted along it
Sequence of ALX1 (Homo sapiens, UniProt Q15699 118-204, L144R) (Q15699 118-204 L144R): as the sequence (Q15699 118-204 L144V) above, with V27R counted along it
Sequence of ALX3 (Homo sapiens, UniProt O95076 139-225, L168Q) (O95076 139-225 L168Q): as the sequence (O95076 139-225 N203Q) above, with L30Q, Q65N counted along it
Sequence of ALX4 (Q9H161 200-286 Q225E): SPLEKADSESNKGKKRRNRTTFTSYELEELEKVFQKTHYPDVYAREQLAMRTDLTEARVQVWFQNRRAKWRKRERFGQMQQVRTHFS
Sequence of MSX2 (P35548 130-214 R199I): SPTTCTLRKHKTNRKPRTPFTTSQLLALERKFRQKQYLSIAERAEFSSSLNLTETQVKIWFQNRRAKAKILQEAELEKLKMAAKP
Sequence of PROP1 (Homo sapiens, UniProt O75360 56-141) (O75360 56-141): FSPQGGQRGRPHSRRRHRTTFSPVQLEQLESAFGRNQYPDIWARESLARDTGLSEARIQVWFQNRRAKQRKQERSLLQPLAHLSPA

For AATTAAGC, the binding signal with HESX1 [1] was 11.5 upbm affinity estimate (log intensity, higher = more binding, comparable within an allelic series); with SHOX [2], 11.9 upbm affinity estimate (log intensity, higher = more binding, comparable within an allelic series); in the test with ALX4 it was 12.9 upbm affinity estimate (log intensity, higher = more binding, comparable within an allelic series); with HESX1 [3], 11.6 upbm affinity estimate (log intensity, higher = more binding, comparable within an allelic series); with MSX2 it was 12.2 upbm affinity estimate (log intensity, higher = more binding, comparable within an allelic series); with ALX1 [4] it was 11.6 upbm affinity estimate (log intensity, higher = more binding, comparable within an allelic series). The binding signal is 8.44 upbm affinity estimate (log intensity, higher = more binding, comparable within an allelic series) in the test with ALX3 [5]; 9.54 upbm affinity estimate (log intensity, higher = more binding, comparable within an allelic series) in the test with SHOX [6]; 11.2 upbm affinity estimate (log intensity, higher = more binding, comparable within an allelic series) in the test with ALX1 [7]; 12.4 upbm affinity estimate (log intensity, higher = more binding, comparable within an allelic series) with ALX3 [8]; 11.2 upbm affinity estimate (log intensity, higher = more binding, comparable within an allelic series) with PROP1 [9]; 9.03 upbm affinity estimate (log intensity, higher = more binding, comparable within an allelic series) in the test with HESX1 [10]. Besides, the binding signal with PROP1 [11] is 11 upbm affinity estimate (log intensity, higher = more binding, comparable within an allelic series); in the test with ALX3 [12], 10.4 upbm affinity estimate (log intensity, higher = more binding, comparable within an allelic series); with HESX1 [13], 10.5 upbm affinity estimate (log intensity, higher = more binding, comparable within an allelic series); with ALX3 [14], 9.92 upbm affinity estimate (log intensity, higher = more binding, comparable within an allelic series); with PROP1 [15] it was 7.71 upbm affinity estimate (log intensity, higher = more binding, comparable within an allelic series); with HESX1 [16] it was 7.7 upbm affinity estimate (log intensity, higher = more binding, comparable within an allelic series). The binding signal in the test with ALX1 [17] was 12.2 upbm affinity estimate (log intensity, higher = more binding, comparable within an allelic series); with ALX3 [18], 8.49 upbm affinity estimate (log intensity, higher = more binding, comparable within an allelic series).
For CAATTATA, the binding signal with HESX1 [1] was 12.8 upbm affinity estimate (log intensity, higher = more binding, comparable within an allelic series); with SHOX [2], 12.2 upbm affinity estimate (log intensity, higher = more binding, comparable within an allelic series); in the test with ALX4 it was 13.4 upbm affinity estimate (log intensity, higher = more binding, comparable within an allelic series); with HESX1 [3] it was 12.8 upbm affinity estimate (log intensity, higher = more binding, comparable within an allelic series); in the test with MSX2, 13.1 upbm affinity estimate (log intensity, higher = more binding, comparable within an allelic series); in the test with ALX1 [4], 11.7 upbm affinity estimate (log intensity, higher = more binding, comparable within an allelic series). Besides, the binding signal with ALX3 [5] is 8.6 upbm affinity estimate (log intensity, higher = more binding, comparable within an allelic series); with SHOX [6] it was 9.46 upbm affinity estimate (log intensity, higher = more binding, comparable within an allelic series); with ALX1 [7] it was 11.4 upbm affinity estimate (log intensity, higher = more binding, comparable within an allelic series); with ALX3 [8], 12.5 upbm affinity estimate (log intensity, higher = more binding, comparable within an allelic series); in the test with PROP1 [9], 11.4 upbm affinity estimate (log intensity, higher = more binding, comparable within an allelic series); with HESX1 [10], 8.93 upbm affinity estimate (log intensity, higher = more binding, comparable within an allelic series). For the same sequence, the binding signal in the test with PROP1 [11] was 11.5 upbm affinity estimate (log intensity, higher = more binding, comparable within an allelic series); with ALX3 [12], 10.7 upbm affinity estimate (log intensity, higher = more binding, comparable within an allelic series); with HESX1 [13] it was 11.4 upbm affinity estimate (log intensity, higher = more binding, comparable within an allelic series); with ALX3 [14] it was 10.2 upbm affinity estimate (log intensity, higher = more binding, comparable within an allelic series); in the test with PROP1 [15], 7.86 upbm affinity estimate (log intensity, higher = more binding, comparable within an allelic series); with HESX1 [16], 8.06 upbm affinity estimate (log intensity, higher = more binding, comparable within an allelic series). For the same sequence, the binding signal with ALX1 [17] was 12.3 upbm affinity estimate (log intensity, higher = more binding, comparable within an allelic series); with ALX3 [18], 8.66 upbm affinity estimate (log intensity, higher = more binding, comparable within an allelic series).
GGAAGACC: the binding signal is 6.27 upbm affinity estimate (log intensity, higher = more binding, comparable within an allelic series) with HESX1 [1]; 7.12 upbm affinity estimate (log intensity, higher = more binding, comparable within an allelic series) in the test with SHOX [2]; 6.19 upbm affinity estimate (log intensity, higher = more binding, comparable within an allelic series) with HESX1 [3]; 7.18 upbm affinity estimate (log intensity, higher = more binding, comparable within an allelic series) with SHOX [6]; 6.45 upbm affinity estimate (log intensity, higher = more binding, comparable within an allelic series) with HESX1 [10]; 6.41 upbm affinity estimate (log intensity, higher = more binding, comparable within an allelic series) with HESX1 [13]. Also, the binding signal with HESX1 [16] is 6.45 upbm affinity estimate (log intensity, higher = more binding, comparable within an allelic series).
In the case of CCTTCGAG, the binding signal is 6.45 upbm affinity estimate (log intensity, higher = more binding, comparable within an allelic series) in the test with HESX1 [1]; 7.09 upbm affinity estimate (log intensity, higher = more binding, comparable within an allelic series) with SHOX [2]; 6.39 upbm affinity estimate (log intensity, higher = more binding, comparable within an allelic series) with HESX1 [3]; 7.23 upbm affinity estimate (log intensity, higher = more binding, comparable within an allelic series) with SHOX [6]; 6.55 upbm affinity estimate (log intensity, higher = more binding, comparable within an allelic series) with HESX1 [10]; 6.56 upbm affinity estimate (log intensity, higher = more binding, comparable within an allelic series) in the test with HESX1 [13]. The binding signal with HESX1 [16] was 6.63 upbm affinity estimate (log intensity, higher = more binding, comparable within an allelic series).

For the origin of these results see paper PMC11006913.
